From PubChem BioAssay (EPA / NIEHS) come the findings set out here.

Read-out in experiment [1]: Vascular cell adhesion molecule 1 (VCAM1), VCAM1 (gene 7412)
Nature of the experiment: BSK_4H_VCAM1: BioMAP Diversity Plus: 4H Assay for Vascular cell adhesion molecule 1 (VCAM1) Biomarker Activity (AID 2283033). As to conditions: primary human endothelial cells (HUVEC); actives raise or lower the signal. A digest of the protocol: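 Primary human umbilical vein endothelial cells, 4H stimulation system, treated for 24 h; cell-surface VCAM-1 quantified by ELISA. Bidirectional fitting against DMSO; cytotoxicity tracked by SRB total-protein staining in parallel cultures.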

Read-out in experiment [2]: Interferon-gamma inducible Protein 10 (IP10), CXCL10 (gene 3627)
Nature of the experiment: BSK_BE3C_IP10: BioMAP Diversity Plus: BE3C Assay for Interferon-gamma inducible Protein 10 (IP10) Biomarker Activity (AID 2283034). The following applies: primary human bronchial epithelial cells; actives raise or lower the signal. A digest of the protocol: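 Primary human bronchial epithelial cells, with IP-10 measured by ELISA 24 hours after chemical dosing. Bidirectional fit against DMSO; cytotoxicity checked by SRB total protein staining in parallel cultures.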

Read-out in experiment [3]: Monokine induced gamma interferon (MIG), CXCL9 (gene 4283)
Nature of the experiment: BSK_BE3C_MIG: BioMAP Diversity Plus: BE3C Assay for Monokine induced gamma interferon (MIG) Biomarker Activity (AID 2283035). The following applies: primary human bronchial epithelial cells; actives raise or lower the signal. Put shortly: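 ELISA read-out of MIG in human lung bronchial epithelial primary cultures, 24 h post-dosing. Bidirectional curve fit vs DMSO baseline.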

Read-out in experiment [4]: Transforming growth factor beta 1 (TGFb1), TGFB1 (gene 7040)
Briefly: BSK_BE3C_TGFb1: BioMAP Diversity Plus: BE3C Assay for Transforming growth factor beta 1 (TGFb1) Biomarker Activity (AID 2283036). As to conditions: primary human bronchial epithelial cells; actives raise or lower the signal. A digest of the protocol:
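Primary human bronchial epithelial cells dosed with chemical; TGF-b1 measured by ELISA 24 h after dosing. Bidirectional curve fitting against DMSO negative control; SRB total-protein staining in parallel cultures gauged cytotoxicity.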

Read-out in experiment [5]: Plasminogen activator inhibitor-1 (PAI1), SERPINE1 (gene 5054)
Nature of the experiment: BSK_BE3C_PAI1: BioMAP Diversity Plus: BE3C Assay for Plasminogen activator inhibitor-1 (PAI1) Biomarker Activity (AID 2283037). The following applies: primary human bronchial epithelial cells; actives raise or lower the signal. A digest of the protocol: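 Primary human bronchial epithelial cells (BE3C system) exposed 24 h; PAI-1 quantified by ELISA. Parallel sulforhodamine B staining of total protein flags cytotoxicity. Bidirectional fit versus DMSO.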

Read-out in experiment [6]: urokinase plasminogen activator (uPA), PLAU (gene 5328)
Nature of the experiment: BSK_BE3C_uPA: BioMAP Diversity Plus: BE3C Assay for urokinase plasminogen activator (uPA) Biomarker Activity (AID 2283038).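 As to outcome: uPA protein level quantified by ELISA in cell cultures; uPA read one day after compound addition.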 The following applies: primary human bronchial epithelial cells; actives raise or lower the signal. Put shortly: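 ELISA read-out of uPA in human lung primary bronchial epithelial cultures, 24 h post-dosing. Gain or loss of signal fitted bidirectionally relative to DMSO baseline; cytotoxicity checked in parallel cultures via SRB total protein stain.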

Read-out in experiment [7]: Urokinase-type plasminogen activator receptor (uPAR), PLAUR (gene 5329)
Briefly: BSK_BE3C_uPAR: BioMAP Diversity Plus: BE3C Assay for Urokinase-type plasminogen activator receptor (uPAR) Biomarker Activity (AID 2283039).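 As to outcome: uPAR protein level measured by ELISA on the cells; cells exposed to compound for one day before measurement.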 The following applies: primary human bronchial epithelial cells; actives raise or lower the signal. Put shortly: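 Primary human bronchial epithelial cells dosed for 24 h; uPAR quantified by ELISA with bidirectional fitting against DMSO. Overt cytotoxicity assessed in parallel cultures by SRB total-protein staining (0.1% SRB, 560 nm).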

Read-out in experiment [8]: Interleukin-6 (IL6), IL6 (gene 3569)
Briefly: BSK_CASM3C_IL6: BioMAP Diversity Plus: CASM3C Assay for Interleukin-6 (IL6) Biomarker Activity for (AID 2283040). The following applies: primary human coronary artery smooth muscle cells; actives raise or lower the signal.

Read-out in experiment [9]: Tissue plasminogen activator (tPA), PLAT (gene 5327)
Nature of the experiment: BSK_BE3C_tPA: BioMAP Diversity Plus: BE3C Assay for Tissue plasminogen activator (tPA) Biomarker Activity (AID 2283041).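 As to outcome: tPA level quantified by ELISA one day after compound addition.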 The following applies: primary human bronchial epithelial cells; actives raise or lower the signal. Put shortly:
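Primary human bronchial epithelial cells in the BE3C system, exposed to compound for 24 h. tPA was quantified by ELISA; DMSO served as baseline, with gain or loss of signal fitted. Cytotoxicity checked in parallel cultures by SRB total-protein staining.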

Read-out in experiment [10]: Interleukin-8 (IL8), CXCL8 (gene 3576)
Briefly: BSK_CASM3C_IL8: BioMAP Diversity Plus: CASM3C Assay for Interleukin-8 (IL8) Biomarker Activity (AID 2283042).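 Also: IL-8 protein level quantified by ELISA.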 As to conditions: primary human coronary artery smooth muscle cells; actives raise or lower the signal.

Where “and” joins values, the source holds several entries; their conditions need not be identical. Equal entries are not always repeated. Calls of active or inactive are those of the source. The calls were made as follows: active = hit-call score of the fitted dose curve at least 0.9, where 1 is the maximum; inactive = score below 0.9.

For the molecule `CC(C)(c1cc(Br)c(OCCO)c(Br)c1)c1cc(Br)c(OCCO)c(Br)c1`, the figures for the half-maximal activity concentration (AC50) in [1] and in [2] were 11.4 µM (active) and 4.54 µM (active), respectively. The outcome in [3], in experiment [4], in [5], in [6], in experiment [7] and in [8] was inactive. Moreover, the result in [9] and in experiment [10] was inactive.

Regarding `C=CC(=O)OCC(Br)CBr` (stereo unspecified), the AC50 in experiment [1] was 20 µM (active); in [2], 23.3 µM (active); in experiment [3], 31.4 µM (active); in [8], 26 µM (active); in experiment [10], 30.4 µM (active). The result in [4], in [5], in experiment [6], in [7] and in [9] was inactive.

For the molecule `O=C(Cl)c1cc(C(=O)Cl)cc(C(=O)Cl)c1`, the AC50 was 14.8 µM (active) in experiment [1]; 30.4 µM (active) in [2]; 39.1 µM (active) in experiment [3]; 26.7 µM (active) in [5]; 20 µM (active) in experiment [6]; 24.4 µM (active) in [7]. In addition, the concentration at half-maximal activity (AC50) in experiment [8] was 26.1 µM (active); in [9] it was 31.8 µM (active); in experiment [10], 30.3 µM (active). In addition, in experiment [4], the result was inactive.

On to `O=C(c1ccc(O)cc1)c1ccc(O)cc1O`, for which the result in [1], in experiment [2], in experiment [3], in experiment [6], in [7] and in [8] was inactive. The result in [9] and in [10] was inactive. In addition, the concentration at half-maximal activity (AC50) in [5] is 13.2 µM (active) and 12.6 µM (active).

In the case of `N#[N+]c1ccc2c(S(=O)(=O)[O-])cccc2c1O`, the outcome in experiment [1], in [2], in experiment [3], in [4], in experiment [5] and in experiment [6] was inactive. Also, the outcome in experiment [7], in [8], in experiment [9] and in [10] was inactive.

As for `CCCCNc1ccc(NCCCC)c2c1C(=O)c1ccccc1C2=O`, the result in experiment [1], in [3], in experiment [5], in [8], in [9] and in experiment [10] was inactive. For the same molecule, the half-maximal activity concentration (AC50) in experiment [2] was 4.33 µM (active); in experiment [4], 5 µM (active); in experiment [6] it was 5 µM (active); in [7] it was 6.83 µM (active).

Consider `O=C(Nc1ccccc1SSc1ccccc1NC(=O)c1ccccc1)c1ccccc1`, for which the half-maximal activity concentration (AC50) in experiment [1] was 20 µM (active); in experiment [2], 1.03 µM (active). The result in experiment [3], in [4], in experiment [5], in [6], in [7] and in [8] was inactive. Besides, the result in experiment [9] and in experiment [10] was inactive.

For `CCO[Si](C)(OCC)OCC`, the result in [1], in [2], in experiment [3], in experiment [5], in experiment [6] and in experiment [7] was inactive. The result in experiment [8], in experiment [9] and in experiment [10] was inactive.

Turning to `CCO[Si](CCCN=C=O)(OCC)OCC`, the outcome in [1], in [2], in experiment [3], in experiment [4], in experiment [5] and in experiment [6] was inactive. Moreover, the result in experiment [7], in experiment [8], in [9] and in experiment [10] was inactive.

As for `COc1ccc2nc(N)sc2c1`, the outcome in experiment [1], in [2], in experiment [3], in experiment [4], in [5] and in [6] was inactive. In addition, the result in experiment [7], in [8], in experiment [9] and in [10] was inactive.

In the case of `O=c1c2ccccc2oc2ccccc12`, the result in [1], in experiment [2], in experiment [3], in experiment [4], in experiment [5] and in [6] was inactive. Besides, the outcome in experiment [7], in experiment [8], in experiment [9] and in [10] was inactive.

Take `C=CCOc1c(Br)cc(Br)cc1Br`: the AC50 in [1] was 31.5 µM (active); in [2], 30.9 µM (active); in experiment [4] it was 6.57 µM (active); in [5], 20 µM (active); in [6], 20 µM (active); in experiment [7], 25.2 µM (active). In addition, the figures for the AC50 in experiment [8], in [9] and in [10] were 27.5 µM (active), 8.88 µM (active) and 27.1 µM (active), respectively. For the same molecule, the outcome in experiment [3] was inactive.

Turning to `S=C(NC1CCCCC1)NC1CCCCC1`, the outcome in experiment [1], in experiment [2], in [3], in [4], in experiment [5] and in experiment [6] was inactive. The result in [7], in experiment [8], in experiment [9] and in experiment [10] was inactive.

Turning to `CCCCC(CC)COC(=O)c1ccccc1O` (stereo unspecified), in [1], the concentration at half-maximal activity (AC50) is 14.9 µM (active). Also, the result in [2], in experiment [3], in experiment [4], in experiment [5], in experiment [6] and in experiment [7] was inactive. Further, the result in experiment [8], in experiment [9] and in [10] was inactive.

Consider `CCOC(=O)c1ccccc1C(=C1C=C(Br)C(=O)C(Br)=C1)c1cc(Br)c(O)c(Br)c1`, for which the AC50 is 20.6 µM (active) and 20.1 µM (active) in [1]; 3.73 µM (active) and 3.06 µM (active) in [2]; 5.86 µM (active) and 5.17 µM (active) in experiment [3]; 2.48 µM (active) in [5]; 3.81 µM (active) and 4.21 µM (active) in experiment [6]; 7.89 µM (active) and 4.27 µM (active) in experiment [7]. Moreover, the AC50 in experiment [9] is 2.55 µM (active) and 2.71 µM (active). The result in experiment [8] and in experiment [10] was inactive.

For `c1ccc(-c2ccccn2)nc1`, the result in experiment [1], in experiment [2], in [3], in [4], in experiment [5] and in experiment [6] was inactive. Further, the result in experiment [7], in experiment [8], in experiment [9] and in experiment [10] was inactive.

As for `CO[Si](OC)(OC)c1ccccc1`, the outcome in experiment [1], in experiment [2], in experiment [3], in experiment [5], in experiment [6] and in experiment [7] was inactive. The outcome in experiment [8], in experiment [9] and in experiment [10] was inactive.

As to `C=CCOCC(O)CCl` (stereo unspecified), the result in experiment [1], in [2], in experiment [3], in experiment [4], in experiment [5] and in experiment [6] was inactive. The outcome in experiment [7], in [8], in [9] and in experiment [10] was inactive.
